The sample as a whole holds a higher share of hits than the screen did.
HEK293 cAMP cs – qHTS Assay for Agonists of the Thyroid Stimulating Hormone Receptor: Activators of Intracellular cAMP Concentrations in Parental HEK 293; parental HEK293 CNG cAMP sensor, membrane potential fluorescence; Potency, µM (top dose mostly 57.1 µM), inactives show top-dose activation, usual class: activators; actives 2.5% (n = 73,000); AID 938, 2007; further: % of control where 0% means no effect; nearly all actives have a fitted effect of over 55% in size
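Counterscreen for endogenous-receptor signalling: CNG-channel HEK 293 cells report cAMP rise by membrane depolarization. After 60 min dye equilibration with 100 uM RO 20-1724, compounds incubated 30 min before bottom-read fluorescence at 590 nm.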
TSHR agonist – qHTS Assay for Agonists of the Thyroid Stimulating Hormone Receptor; HEK293-CNG-TSHR cells (CNG channel as cAMP sensor), membrane potential dye, cAMP; Potency, µM (titrated, usually from 57.1 µM), for inactives: top-dose activation, usual class: activators; actives 0.48% (n = 73,000); AID 926, 2007; active means well fitted activation curve with a large enough effect in the main read-out, with a control signal flat, not every such curve was filed as active; inconclusive means small, poorly fitted or top-dose-only effect, or a change in a side signal; inactive means no such curve, though single readings can be large or run the other way; % of control where 0% means no effect;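 further: the control signal comes from parental cells without the receptor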
Target sequence (P16473 whole entry, looked up): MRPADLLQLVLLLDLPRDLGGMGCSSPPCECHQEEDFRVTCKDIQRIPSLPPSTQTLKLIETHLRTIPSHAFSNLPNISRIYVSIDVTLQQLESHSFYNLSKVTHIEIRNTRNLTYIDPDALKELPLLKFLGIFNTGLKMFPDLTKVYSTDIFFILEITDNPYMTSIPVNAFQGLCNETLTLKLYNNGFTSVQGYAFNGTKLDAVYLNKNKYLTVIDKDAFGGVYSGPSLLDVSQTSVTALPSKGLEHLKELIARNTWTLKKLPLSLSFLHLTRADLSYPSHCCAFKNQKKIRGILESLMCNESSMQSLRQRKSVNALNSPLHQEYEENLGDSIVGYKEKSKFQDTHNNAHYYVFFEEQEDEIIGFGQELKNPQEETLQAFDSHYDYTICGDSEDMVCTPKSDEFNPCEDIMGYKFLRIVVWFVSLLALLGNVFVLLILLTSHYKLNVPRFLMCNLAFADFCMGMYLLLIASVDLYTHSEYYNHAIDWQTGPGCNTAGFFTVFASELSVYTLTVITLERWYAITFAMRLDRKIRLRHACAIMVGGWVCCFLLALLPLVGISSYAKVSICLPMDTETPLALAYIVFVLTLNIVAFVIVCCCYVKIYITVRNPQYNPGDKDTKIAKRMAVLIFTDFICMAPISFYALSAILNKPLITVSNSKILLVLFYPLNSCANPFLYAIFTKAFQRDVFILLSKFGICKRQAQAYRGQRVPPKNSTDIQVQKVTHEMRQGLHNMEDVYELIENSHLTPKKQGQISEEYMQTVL
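HEK 293 cells stably expressing TSHR and a cAMP-gated CNG channel; parental CNG-only cells as counterscreen. Cells preloaded 60 min with membrane potential dye plus 100 uM RO 20-1724, then compound 30 min; fluorescence read at 590 nm.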
Peg3 imprint – qHTS Assay for Compounds that Induce Erasure of Genomic Imprints; mouse ES Peg3-LacZ reporter, beta-gal luminescence, 40 h; Potency, µM (highest dose often 60.7 µM), inactives show top-dose activity change, positive = activation, actives largely listed as activators; AID 1948, 2009; actives 0.02% (n = 110,000)
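Each well holds 300 Peg3LacZ-Neo (maternal) female ES cells incubated 40 h at 37C, 5% CO2. LacZ is measured by BetaGlo luminescence, with AC50 and maximum efficacy derived from dose-response curves.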
An asterisk follows results filed as active; i = inactive; ? = inconclusive; / = not tested or not shown; [ ] = remark or other dose. Unless noted, the call rests on the fitted dose curve; in most records, active means well fitted activation curve with a large enough effect; inconclusive means small, poorly fitted or top-dose-only effect; inactive means no such curve, though single readings can be large or run the other way. Potency means the concentration at half of the fitted maximal effect.

SMILES | HEK293 cAMP cs | TSHR agonist | Peg3 imprint
COC(=O)c1c(C(=O)OC)c2cc(C)ccn2c1Cl | 20µM* | ? | -3%
CCOC(=O)c1cc2sccc2n1CC(=O)OC(C)C | ? | ? | -10%
Fc1ccccc1COc1cccc(/C=N/n2cnnc2)c1 | 32µM* | ? | -89%
Cn1c(C(=O)OC(C(=O)NC2CCCCC2)c2ccncc2)cc2sccc21 (centres undefined) | 16µM* | ? | -6%
O=C1CSC2=NCN(c3ccc4c(c3)OCO4)CN12 | -9%[11.4 µM] | -4%[11.4 µM] | 2%
Cc1ccc(OCc2cc(=O)n3ccsc3n2)c(NC(=O)c2ccco2)c1 | / | / | -5%[10.9 µM]
CCOc1ccc(-c2nc(C#N)c(NCc3ccc4c(c3)OCO4)o2)cc1 | 6% | / | -11%
CCCn1c(SCC(=O)Nc2nc3c(s2)CCCC3)nc2c1c(=O)n(C)c(=O)n2C | 16µM* | ? | -1%
CCCCn1c(COc2cccc(OC)c2)nc2ccccc21 | / | / | -8%[10.9 µM]
Cc1cc(C)c(NC(=O)Cn2c(=O)oc3cc(S(=O)(=O)N4CCCCCC4)ccc32)c(C)c1 | / | / | -16%[10.9 µM]
C=CCc1c(C)nc2nc(SCC(=O)Nc3ccc(OCC)cc3)nn2c1C | / | / | -14%[10.9 µM]
CCN(Cc1nc(-c2cccc(C)c2)no1)S(=O)(=O)c1ccc(C)cc1 | / | / | -10%[10.9 µM]
CC(C)CC(OC(=O)c1cccs1)C(=O)NCC1CCCO1 (centres undefined) | -15% | -2% | 3%
COc1ccccc1CNc1cc(-c2ccccc2OC)ncn1 | 16µM* | ? | -16%
CCC(c1nnnn1Cc1cccs1)N1CCN(c2nc3ccccc3s2)CC1 (centres undefined) | 32µM* | ? | -11%
CC(C)c1ccc(NC(=O)C(Cc2ccccc2)NS(=O)(=O)c2ccc3c(c2)CCC(=O)N3)cc1 (centres undefined) | / | / | -4%[10.9 µM]
O=C(CN1CCOCC1)NCc1ccccc1 | 7% | 4% | -4%
Cc1ccc(C)c(-n2nnc(-c3nc(-c4ccc(Cl)cc4)no3)c2N)c1 | / | / | -11%[10.9 µM]
N#CC(=C(/N)Sc1ccccc1N)/C(C#N)=C(/N)Sc1ccccc1N | -19% | -21% | -34%
COCCOC(=O)c1c(C)oc2ccc(OC(=O)c3cccs3)cc12 | ? | ? | -34%
COc1ccccc1NC(=O)C1=C(C)Nc2nc3ccccc3n2C1c1cccc(OC)c1OC (centres undefined) | / | / | -7%[10.9 µM]
CCC(C)n1c(=N)c(C(=O)NCc2ccccc2)cc2c(=O)n3cc(C)ccc3nc21 (centres undefined) | / | / | -5%[10.9 µM]
Cc1cc(=O)oc2cc(O)c(O)cc12 | / | / | -31%
CCOC(=O)C1CCCN(CC(=O)NC2=Nc3ccccc3N=C(C)C2c2ccccc2)C1 (centres undefined) | 30% | 25µM* | 17%
O=C(COC(=O)c1ccccc1F)c1ccc(-n2nncc2-c2ccco2)cc1 | 25µM* | ? | -4%
SMILES | HEK293 cAMP cs | TSHR agonist | Peg3 imprint
COc1ccc(Oc2nc3c(c(=O)n(C)c(=O)n3C)n2Cc2ccc(Cl)cc2Cl)cc1 | / | / | -7%[10.9 µM]
COc1ccc(OC)c(C(=O)COC(=O)c2ccccc2O)c1 | 25µM* | ? | -15%
CC1CCc2c(sc3ncn4c(SCC(=O)NCc5ccco5)nnc4c23)C1 (centres undefined) | 25µM* | ? | -6%
CCCCn1c(SCC(=O)Nc2cccc(OC)c2)nc2ccsc2c1=O | / | / | -5%[10.9 µM]
COc1ccc(N(C(=O)c2ccco2)S(=O)(=O)c2cccs2)cc1 | ? | ? | 0%
CCN(CC)C(=O)CSc1nc2ccccc2c(=O)n1Cc1ccco1 | / | / | -16%[10.9 µM]
Cc1cc(O)c(C(c2ccc(Cl)cc2)N2CCN(c3ccccc3)CC2)c(=O)n1Cc1ccco1 (centres undefined) | / | / | -4%[10.9 µM]
CCc1cc(C(=O)OC)c(NC(=O)CC2NCCNC2=O)s1 (centres undefined) | -1% | 5% | -1%
Cc1cc(F)ccc1NC(=O)CCS(=O)(=O)c1cccc2nsnc12 | / | / | 17%[10.9 µM]
CCCCCn1cc2c(c1-c1ccc(Cl)cc1)c(=O)n(C)c(=O)n2C | / | / | 7%[10.9 µM]
COCCNc1ccnc(-c2ccccc2C(F)(F)F)n1 | 15% | -4% | -12%

From PubChem
